KCNQ2 pot = KCNQ2 (rat) channel potentiation; 310,000 tested, 0.54% active; CHO-K1 KCNQ2, FluxOR thallium flux fluorescence; active compounds read high; B-score at 10 µM; AID 2239;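 active means fluorescence ratio B-score at least 3 SD of library B-scores, with initial fluorescence B-score within 3 of them, cut at about 5.3 in these data; same plate scores as AID 2156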;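 further: B-score of peak minus minimum over baseline fluorescence ratio after K+ and Tl+ stimulus; positive B-score means potentiation of KCNQ2 with more thallium influx and brighter signal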
KCNQ2 block = KCNQ2 (rat) channel inhibition; B-score at 10 µM; CHO-K1 KCNQ2, FluxOR thallium flux, 20 min; active compounds read low; O88943; 310,000 tested, 1.1% active;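 active means fluorescence ratio B-score at most minus 3 library SDs, with starting brightness B-score within 2 library SDs, cut at about -5.5 in these data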
The depositor's hits bear a star. In the library only some 1.6% were active in any assay of this set; here they are far more common.

Screening Cc1cccc2cc(C(c3nnnn3Cc3ccccc3)N3CCN(c4ccccc4)CC3)c(=O)[nH]c12 (stereo not given) returned KCNQ2 pot -9 and KCNQ2 block -9*.
Screening Cc1ccc(NC(=O)c2ccccn2)c(Br)c1 returned KCNQ2 block inactive.
COc1ccc(CN(C)C(c2ccccc2)c2nnnn2-c2ccccc2C)c(OC)c1C (stereo not given) was read as KCNQ2 pot -6 and KCNQ2 block -6*.
`CCOc1cccc2cc(C(=O)NCc3ccc(F)cc3)c(=N)oc12` gave KCNQ2 block inactive.
Screening O=C1C(=O)N(C2CCCC2)C(=O)N1Cc1c(F)cccc1Cl returned KCNQ2 block inactive.
Screening COc1ccccc1OC(C)C(=O)Nc1ccccc1C(=O)NCc1cccnc1 (stereo not given) returned KCNQ2 pot 0.28 and KCNQ2 block inactive.
Screening CC1CN(C(=O)COc2coc(CN3CCc4ccccc4C3)cc2=O)CC(C)O1 (stereo not given) returned KCNQ2 pot 0.31 and KCNQ2 block inactive.
Screening O=C(CCN1CCc2ccccc21)c1ccc2c(c1)OCCO2 returned KCNQ2 pot 0.36 and KCNQ2 block inactive.
Screening COC(=O)c1ccccc1NC(=O)c1ccc(COc2ccc(C)c(C)c2)o1 returned KCNQ2 pot -6.6 and KCNQ2 block -6.6*.
For CCOc1ccc(Cc2c(Cl)nc(SC)nc2N(C)C)cc1 the results were KCNQ2 pot -7.2 and KCNQ2 block -7.2*.
`COC(=O)c1c(NC(=O)C(C)(C)C)csc1C` gave KCNQ2 block inactive.
COc1cccc(OCc2cc(C(=O)NCCN3CCCCC3CO)no2)c1 (stereo not given) was read as KCNQ2 pot 0.27 and KCNQ2 block inactive.
COc1cc(NC(=S)NCc2cccnc2)cc(OC)c1 was read as KCNQ2 pot -7.4 and KCNQ2 block -7.4*.
`Cc1ccc(CNC(=O)CC2(CC3=NS(=O)(=O)c4ccccc4N3)CCCC2)cc1` gave KCNQ2 pot 0.52 and KCNQ2 block inactive.
CC1(C)CC(=O)C(C2=NC3(CCCCCC3)Cc3ccccc32)=C(O)C1 was read as KCNQ2 pot -5.8 and KCNQ2 block -5.8*.
`O=C(NNC1=C(C(=O)C(F)(F)F)CCC1)c1cccc(Cl)c1` gave KCNQ2 pot 4.8 and KCNQ2 block inactive.
`CCOc1ccc2nc(NC(=O)c3ccoc3C)sc2c1` gave KCNQ2 pot 1.2 and KCNQ2 block inactive.
For COC(=O)C1=C(C)NC(C)=C(C(=O)O[C@@H]2CCCN(Cc3ccccc3)C2)[C@@H]1c1cccc([N+](=O)[O-])c1 the results were KCNQ2 pot -5.8 and KCNQ2 block -5.8*.
Cc1cc([N+](=O)[O-])ccc1N(C)C was read as KCNQ2 block inactive.
Screening CCc1cccc(CC)c1NC(=O)c1cc(CN2C(=O)c3ccccc3C2=O)ccc1OC returned KCNQ2 pot -8 and KCNQ2 block -8*.
Nc1cccnc1Oc1ccc(F)cc1 was read as KCNQ2 pot 0.08 and KCNQ2 block inactive.
O=C(CC12CC3CC(CC(C3)C1)C2)NC(=S)NCc1ccco1 was read as KCNQ2 block inactive.
For CCc1cccc(NC(=O)CCCCCC2NC(=O)NC2C)c1 (stereo not given) the results were KCNQ2 pot 1 and KCNQ2 block inactive.
Screening Cc1csc(SCC(=O)Nc2ccc(Cl)cn2)n1 returned KCNQ2 pot 0.39 and KCNQ2 block inactive.
`CC(=O)N1CCN(C(=O)CCC(=O)O)CC1` gave KCNQ2 pot 0.18 and KCNQ2 block inactive.
CCOC(=O)N1CCC(NCc2c(C(=O)N(C)Cc3ccccc3)nc3ccccn23)CC1 was read as KCNQ2 pot 1.4 and KCNQ2 block inactive.
`O=S(=O)(c1ccc(Cl)cc1)N1CCCC1c1nc(-c2cccc(Cl)c2)no1` (stereo not given) gave KCNQ2 pot -5.9 and KCNQ2 block -5.9*.
`COc1cccc(-c2nc(N3CCCCC3C)c3ccccc3n2)c1O` (stereo not given) gave KCNQ2 pot -6.8 and KCNQ2 block -6.8*.
Cc1ccc(-c2nc3c(c(=O)[nH]c(=O)n3CC(C)C)n2CC(C)C)cc1[N+](=O)[O-] was read as KCNQ2 block inactive.
For Cc1cc2c3c([nH]c2cc1S(=O)(=O)N1CCC2(CC1)OCCO2)CCCC3=O the results were KCNQ2 block inactive.
c1ccc(-c2ccc3c(c2)c2c4n3CCN=C4CCC2)cc1 was read as KCNQ2 pot -7.5 and KCNQ2 block -7.5*.
Screening Cc1ccc(N(CC(=O)Nc2ccccc2-c2ccccc2)S(=O)(=O)c2ccccc2)cc1 returned KCNQ2 pot -6.2 and KCNQ2 block -6.2*.
Screening N#CCCN/N=C(/Cc1nc2ccccc2[nH]1)c1cccc(Cl)c1 returned KCNQ2 pot -6 and KCNQ2 block -6*.
Screening Oc1c(Br)cc(Cl)cc1C=Nc1ccccc1Br returned KCNQ2 pot 8.4* and KCNQ2 block inactive.
For O=C(Nc1nc(=S)ss1)c1ccc(Cl)cc1Cl the results were KCNQ2 pot 17* and KCNQ2 block inactive.
Screening COc1ccccc1N1CCN(c2nc(C)cc(C)c2C#N)CC1 returned KCNQ2 pot -5.9 and KCNQ2 block -5.9*.
`CNC(=S)NNC(=O)c1cc(C(C)(C)C)nn1Cc1ccc(F)cc1` gave KCNQ2 block inactive.
Screening Oc1ccc(Cl)cc1C1=NNC(c2cccs2)C1 (stereo not given) returned KCNQ2 pot 12* and KCNQ2 block inactive.
Screening CCC(=O)Nc1nc(NCc2ccccc2OC)n(-c2ccccc2)n1 returned KCNQ2 block inactive.
O=C1N=C(N2CCCCC2)SC1=C1CCCCC1 was read as KCNQ2 pot 0.11 and KCNQ2 block inactive.
Screening COc1cc(NC(=O)COc2ccc(Cl)cc2)ccc1NC(=O)C(C)C returned KCNQ2 block inactive.
`CC(=O)NC12CC3CC(C1)CC(C(=O)N1CCN(c4ncccn4)CC1)(C3)C2` gave KCNQ2 pot 1.1 and KCNQ2 block inactive.
CCn1c(=O)c(C(=O)NC(C)c2ccccc2)c(O)c2ccccc21 (stereo not given) was read as KCNQ2 block inactive.
`Cc1ccccc1Cn1c(C(=O)OC(C)C)cc2c1ccn2C` gave KCNQ2 block inactive.
Screening COc1ccc(Br)cc1S(=O)(=O)N1CCOCC1 returned KCNQ2 pot 2 and KCNQ2 block inactive.
CC1CCN(C(=O)CSc2nc3c(c(=O)n(C)c(=O)n3C)n2C)CC1 was read as KCNQ2 pot 1.4 and KCNQ2 block inactive.
Screening CC1(C)CC2CC(C)(CN2C(=O)NC(=O)c2ccccc2)C1 (stereo not given) returned KCNQ2 block inactive.
For COc1cccc(-c2cccc(NC(=O)C3CCN(Cc4ccon4)CC3)c2)c1 the results were KCNQ2 block inactive.
For Cc1noc(C)c1COc1ccc(C(=O)OCc2nnc(-c3ccc(Cl)cc3)o2)cc1 the results were KCNQ2 pot -7.6 and KCNQ2 block -7.6*.
